In PubChem BioAssay (NCATS) one finds activation, Potency and activity change % (negative = inhibition) data, which are given here for 36 compounds.

For experiment [1], the target named is Glucocorticoid receptor (Homo sapiens) (UniProt P04150). The experiment in a line: qHTS assay for small molecule agonists of glucocorticoid receptor signaling (AID 588532; active = well fitted curve in the direction sought with a large enough effect in the signal ratio, with a control signal flat; the % refers to the signal ratio;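 also: 100% = dexamethasone at 0.1 µM and 0% = DMSO only wells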). As to conditions: HeLa MMTV-bla, beta-lactamase ratio, agonist, 18 h; stronger effect = higher value; percent of dexamethasone control, DMSO zero. The gist of the method: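 MMTV-bla HeLa, beta-lactamase reporter; medium with 1% charcoal/dextran-stripped FBS; cpds up to 92 uM, 18 h, 37 C; CCF4 readout 460/530 nm; Hill fit → EC50, efficacy vs 0.1 uM dexamethasone = 100%.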
A general note: In qHTS, concentration-response curves come from the screen itself.

Experiment [2] shares this target. Kind of experiment: qHTS assay for small molecule antagonists of glucocorticoid receptor signaling (AID 588533; active = well fitted inhibition curve with a large enough effect in the signal ratio, with a control signal flat, not every such curve was filed as active; the % refers to the signal ratio;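 also: cells stimulated with 2 nM dexamethasone as agonist; % is scaled to controls: 0 for no effect and ±100 for the full control effect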). The gist of the method: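 Antagonist-mode qHTS: compound titrations added to GRE-bla HeLa cells, then dexamethasone 2 nM final; 18 h, 37 C. CCF4 FRET fluorescence normalized to dexamethasone and DMSO; IC50 from Hill fit.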
For experiment [3], the target named is Peroxisome proliferator-activated receptor delta (Homo sapiens) (UniProt Q03181). Kind of experiment: qHTS assay for small molecule antagonists of peroxisome proliferator-activated receptor delta signaling (AID 588535; active = well fitted inhibition curve with a large enough effect in the signal ratio, with a control signal flat, not every such curve was filed as active; the % refers to the signal ratio). The gist of the method: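 Inhibition of PPAR-delta response element-driven beta-lactamase expression is measured in HEK293T cells exposed to a compound titration series for 18 hrs at 37 C. Half-maximal inhibition comes from Hill equation fitting.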

The target in experiment [4] is Thyroid hormone receptor beta (Homo sapiens) (UniProt P10828). The experiment in a line: qHTS assay for small molecule antagonists of thyroid hormone receptor beta signaling (AID 588547; active = well fitted inhibition curve with a large enough effect in the signal ratio, with a control signal flat, not every such curve was filed as active; the % refers to the signal ratio;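 also: cells stimulated with 0.4 nM T3 agonist during compound exposure; series mostly up to about 77 µM; % is scaled to controls: 0 for no effect and ±100 for the full control effect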). The conditions noted are these: TR-UAS-bla HEK293, beta-lactamase ratio, antagonist mode, 18 h. In a few lines: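 TR-UAS-bla GripTite HEK293 cells in 2% charcoal/dextran FBS medium were preincubated 4 h at 37 C, given compound (0.59 nM to 92 uM) plus 0.4 nM T3 (final) for 18 h, then CCF4 for 2 h at RT; Hill fit gave IC50.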

Experiment [5] in a line: qHTS assay for small molecule agonists of the antioxidant response element (ARE) signaling pathway (AID 651741; active = well fitted activation curve with a large enough effect in the signal ratio; the % refers to the signal ratio; also: potency is read from the fitted curve at half-maximal effect; as to activation: % of control where 0% means no effect). The gist of the method: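 Reporter: beta-lactamase under ARE, stably in HepG2. Exposure: 16 h, 37 C, compounds delivered in DMSO by pin tool after 5 h cell preincubation. Readout: FRET substrate fluorescence after 2 h at RT.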
The nature of experiment [6]: qHTS assay for small molecule activators of the p53 signaling pathway (AID 651743; active = well fitted activation curve with a large enough effect in the signal ratio, not every such curve was filed as active; the % refers to the signal ratio; also: series mostly up to about 92 µM; % of control where 0% means no effect). As to conditions: HCT-116 p53RE-bla, beta-lactamase FRET ratio, 16 h; activation: stronger effect = higher value. In a few lines: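 Agonist-mode quantitative HTS in HCT-116 cells carrying a p53-response-element beta-lactamase reporter; 16 h compound treatment at 37 C, then FRET substrate loading for 2 h at room temperature and fluorescence read.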

Experiment [7] can be described thus: qHTS assay for small molecule agonists of the antioxidant response element (ARE) signaling pathway measured by Nrf2-dependant transcriptional activity (AID 720636). Also: % of control where 0% means no effect. The gist of the method:
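ARE-luc HepG2 cells carrying an Nrf2-responsive luciferase reporter were plated in medium with 1% dialyzed FBS, left 6 hr at 37 C to attach, then exposed to compound for 16 hr. Luciferase luminescence was read after ONE-Glo addition.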

Experiment [8] addresses Bile acid receptor (Homo sapiens) (UniProt Q96RI1). The experiment in a line: qHTS assay for small molecule antagonists of farnesoid X receptor signaling (AID 588526; calls by dose curve; also: % is scaled to controls: 0 for no effect and ±100 for the full control effect). In a few lines: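 Concentration-response titrations were fitted to the Hill equation for half-maximal inhibition and maximal response, with data normalised to 50 uM chenodeoxycholic acid and DMSO control wells. Cells: FXR-UAS-bla HEK293T, dialyzed FBS.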

Structures are written as SMILES. Results filed as inconclusive are left out. Values without a mark were called inactive. The source made the active and inactive calls. Unless noted, calls follow the shape of the dose curve; as a rule, active = well fitted activation curve with a large enough effect in the repeat runs; inconclusive = weak or mixed curves; inactive = flat fitted curve, though single readings scatter.

Chain of Bile acid receptor (Homo sapiens) (Q96RI1 whole entry, looked up): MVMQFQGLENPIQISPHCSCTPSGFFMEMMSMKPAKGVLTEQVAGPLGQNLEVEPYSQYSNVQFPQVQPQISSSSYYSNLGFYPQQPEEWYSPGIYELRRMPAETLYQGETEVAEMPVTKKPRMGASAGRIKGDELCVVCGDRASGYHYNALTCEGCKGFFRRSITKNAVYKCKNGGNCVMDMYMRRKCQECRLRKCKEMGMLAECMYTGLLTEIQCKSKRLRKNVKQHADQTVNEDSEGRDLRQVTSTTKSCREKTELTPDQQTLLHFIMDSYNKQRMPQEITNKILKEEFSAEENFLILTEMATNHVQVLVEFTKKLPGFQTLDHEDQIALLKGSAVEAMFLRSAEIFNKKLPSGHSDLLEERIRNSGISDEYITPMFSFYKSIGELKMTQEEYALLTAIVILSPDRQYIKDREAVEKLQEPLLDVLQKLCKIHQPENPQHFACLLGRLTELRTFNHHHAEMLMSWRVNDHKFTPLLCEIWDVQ
Chain of Thyroid hormone receptor beta (Homo sapiens) (P10828 whole entry, looked up): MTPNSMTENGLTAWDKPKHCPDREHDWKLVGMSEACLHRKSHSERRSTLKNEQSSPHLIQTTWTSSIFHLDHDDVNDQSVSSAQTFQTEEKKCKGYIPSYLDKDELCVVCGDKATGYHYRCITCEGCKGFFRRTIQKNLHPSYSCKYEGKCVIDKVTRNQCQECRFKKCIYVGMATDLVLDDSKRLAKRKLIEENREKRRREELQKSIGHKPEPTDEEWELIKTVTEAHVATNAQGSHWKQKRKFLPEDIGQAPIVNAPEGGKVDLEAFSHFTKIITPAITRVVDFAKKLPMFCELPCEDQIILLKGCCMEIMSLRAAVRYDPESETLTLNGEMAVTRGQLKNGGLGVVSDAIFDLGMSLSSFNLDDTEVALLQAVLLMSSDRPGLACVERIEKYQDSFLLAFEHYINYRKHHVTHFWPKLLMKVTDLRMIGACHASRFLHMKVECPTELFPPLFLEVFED
Chain of Glucocorticoid receptor (Homo sapiens) (P04150 whole entry, looked up): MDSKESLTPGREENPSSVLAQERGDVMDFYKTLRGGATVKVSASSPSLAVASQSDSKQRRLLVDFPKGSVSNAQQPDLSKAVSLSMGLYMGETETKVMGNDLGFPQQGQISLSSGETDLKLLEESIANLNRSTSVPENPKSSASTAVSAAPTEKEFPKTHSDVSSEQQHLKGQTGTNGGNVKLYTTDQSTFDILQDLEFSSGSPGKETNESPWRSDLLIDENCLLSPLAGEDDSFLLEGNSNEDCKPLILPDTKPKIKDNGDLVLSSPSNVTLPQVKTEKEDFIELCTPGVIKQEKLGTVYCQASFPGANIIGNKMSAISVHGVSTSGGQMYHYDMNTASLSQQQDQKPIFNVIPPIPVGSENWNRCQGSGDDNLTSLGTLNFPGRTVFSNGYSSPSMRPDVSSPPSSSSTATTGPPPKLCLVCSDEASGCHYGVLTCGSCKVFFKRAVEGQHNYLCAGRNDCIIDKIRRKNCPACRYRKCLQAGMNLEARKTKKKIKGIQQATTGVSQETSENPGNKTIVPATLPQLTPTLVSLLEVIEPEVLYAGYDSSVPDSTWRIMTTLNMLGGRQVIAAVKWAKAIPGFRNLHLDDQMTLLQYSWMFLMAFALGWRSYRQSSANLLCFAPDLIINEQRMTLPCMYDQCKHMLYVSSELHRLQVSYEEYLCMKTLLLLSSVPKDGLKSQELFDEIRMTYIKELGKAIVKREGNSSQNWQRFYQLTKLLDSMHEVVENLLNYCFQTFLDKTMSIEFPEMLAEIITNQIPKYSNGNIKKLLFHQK
Chain of Peroxisome proliferator-activated receptor delta (Homo sapiens) (Q03181 whole entry, looked up): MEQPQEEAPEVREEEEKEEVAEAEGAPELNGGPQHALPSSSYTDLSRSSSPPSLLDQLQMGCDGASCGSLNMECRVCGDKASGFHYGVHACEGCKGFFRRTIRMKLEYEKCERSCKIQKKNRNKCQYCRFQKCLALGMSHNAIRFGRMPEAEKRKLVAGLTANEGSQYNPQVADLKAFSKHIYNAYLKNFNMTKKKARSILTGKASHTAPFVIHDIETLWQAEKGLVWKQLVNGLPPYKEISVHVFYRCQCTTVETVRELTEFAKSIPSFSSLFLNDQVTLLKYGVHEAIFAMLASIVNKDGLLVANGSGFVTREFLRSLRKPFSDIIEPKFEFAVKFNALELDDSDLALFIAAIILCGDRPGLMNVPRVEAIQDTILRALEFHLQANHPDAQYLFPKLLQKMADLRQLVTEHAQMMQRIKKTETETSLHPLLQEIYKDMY

On to `Cc1ccc(S(=O)(=O)N=C=O)cc1`, for which the values for the activation in experiment [1] and in experiment [6] were 20.2% and -3.48%, respectively. The Potency result in experiment [2], in experiment [3] and in experiment [5] was “inactive” each time. Further, the activity change % (negative = inhibition) in experiment [4] was 8.97%.

Consider `c1ccc(-c2ccc(-c3ccccc3)cc2)cc1`, for which the activation in experiment [1] is -0.857%. Further, the Potency result in experiment [2] and in experiment [3] was “inactive” each time. In addition, the activity change % (negative = inhibition) in experiment [4] is 2.31%.

In the case of `CN(C)C(=O)Nc1ccccc1`, the Potency entry in experiment [3] and in experiment [7] was “inactive” in each case. In experiment [4], the activity change % (negative = inhibition) is -24.6%.

`OC1CCC(C2CCCCC2)CC1` (configuration not stated): the Potency result in experiment [8], in experiment [2], in experiment [3] and in experiment [5] was “inactive” throughout. Also, the activity change % (negative = inhibition) in experiment [4] was 4.98%. The activation in experiment [6] is 3.92%.

In the case of `CCOC(=O)CC(O)(CC(=O)OCC)C(=O)OCC`, the activation in experiment [1] is -0.518%; in experiment [6], -0.036%. In addition, the Potency entry in experiment [2], in experiment [5] and in experiment [7] was “inactive” in each case. In experiment [4], the activity change % (negative = inhibition) is 13%.

In the case of `CCCCCCCCCCCO`, the Potency entry in experiment [8], in experiment [3] and in experiment [7] was “inactive” each time.

As to `c1cc(-c2ccncc2)ccn1`, the activation in experiment [1] is -9.26%. The Potency result in experiment [2] and in experiment [7] was “inactive” in each case. Also, the activity change % (negative = inhibition) in experiment [4] is -17.5%.

In the case of `OCCOCCOCCOCCO`, the activation in experiment [1] was -2.94%; in experiment [6] it was 0.49%. Moreover, the Potency result in experiment [2] and in experiment [5] was “inactive” throughout.

Consider `CC(=O)OC(C)(C)C1CC=C(C)CC1` (configuration not stated), for which the Potency entry in experiment [3], in experiment [5] and in experiment [7] was “inactive” in each case. For the same compound, the activity change % (negative = inhibition) in experiment [4] is -6.17%.

Consider `CCCCOCCOCCOCCO`, for which the Potency entry in experiment [3], in experiment [5] and in experiment [7] was “inactive” in each case. The activity change % (negative = inhibition) in experiment [4] is -0.828%. In addition, the activation in experiment [6] was 2.9%.

For the compound `Brc1ccc(Br)c(Br)c1`, the activity change % (negative = inhibition) in experiment [4] is -13.9%. The Potency entry in experiment [5] and in experiment [7] was “inactive” throughout.

For `CCCCCCCC(=O)OC`, the Potency result in experiment [3], in experiment [5] and in experiment [7] was “inactive” in each case. In addition, the activation in experiment [6] is 3.63%.

In the case of `COC(=O)c1ccccc1C(=O)O`, the activation is -3.15% in experiment [1] and -3.42% in experiment [6]. Besides, the Potency result in experiment [2], in experiment [3], in experiment [5] and in experiment [7] was “inactive” throughout. In experiment [4], the activity change % (negative = inhibition) is -12.2%.

Turning to `CCCCOC(=O)/C=C\C(=O)OCCCC`, the Potency entry in experiment [8], in experiment [2] and in experiment [7] was “inactive” throughout. In addition, the values for the activation in experiment [1] and in experiment [6] were -13.3% and 5.06%, respectively. Further, the activity change % (negative = inhibition) in experiment [4] is 17.7%.

With `CC(C)OC(=O)c1ccccc1C(=O)OC(C)C`, the Potency result in experiment [8], in experiment [2] and in experiment [7] was “inactive” each time. Besides, the activation in experiment [1] was -6.71%.

For the compound `O=C(Cl)c1cc(Cl)cc(Cl)c1`, the activation in experiment [1] is -2.63%; in experiment [6], -0.691%. Further, the Potency result in experiment [2] and in experiment [3] was “inactive” each time.

Consider `CC/C=C\CCOC(=O)c1ccccc1O`, for which the activation in experiment [1] is -3.47%; in experiment [6], -5.63%. The Potency result in experiment [2], in experiment [5] and in experiment [7] was “inactive” each time. In addition, the activity change % (negative = inhibition) in experiment [4] was 0.0454%.

As to `C=CC(=O)OCC[N+](C)(C)C`, the Potency result in experiment [8], in experiment [5] and in experiment [7] was “inactive” throughout. In addition, in experiment [4], the activity change % (negative = inhibition) was -9.01%. Further, the activation in experiment [6] was 2.09%.

Turning to `CC1(C)C(=O)N(Cl)C(=O)N1Cl`, the Potency entry in experiment [2], in experiment [5] and in experiment [7] was “inactive” each time. Moreover, the activation in experiment [6] was -0.829%.

With `CC(C)(C)C1CCC(O)CC1` (configuration not stated), the activation was -9.45% in experiment [1] and -3.97% in experiment [6]. Further, the Potency result in experiment [2], in experiment [3], in experiment [5] and in experiment [7] was “inactive” in each case. Besides, the activity change % (negative = inhibition) in experiment [4] is -2.02%.

Take `CCCCCCCCCCCCCO`: the activation in experiment [1] is 0.908%; in experiment [6], -3%. The Potency result in experiment [2] and in experiment [3] was “inactive” each time. The Potency in experiment [5] is 48.6 µM (active).

`CC1=CC2C3CC(C=C3C)C2C1` (configuration not stated): the activation in experiment [1] is 1.22%. Moreover, the Potency entry in experiment [2], in experiment [3], in experiment [5] and in experiment [7] was “inactive” throughout.

Turning to `NNS(=O)(=O)c1ccc(Oc2ccc(S(=O)(=O)NN)cc2)cc1`, the Potency result in experiment [8], in experiment [3] and in experiment [7] was “inactive” in each case. In experiment [4], the activity change % (negative = inhibition) was -2.89%. For the same compound, in experiment [6], the activation is -0.745%.

As for `CCCC/C=C/CCCCO`, in experiment [1], the activation is -4.1%. The Potency entry in experiment [2], in experiment [5] and in experiment [7] was “inactive” each time. Further, the activity change % (negative = inhibition) in experiment [4] is 0.772%.

For `OC1CCCCCCCCCCC1`, the activation in experiment [1] was -19.4%; in experiment [6], 4.17%. Besides, the Potency result in experiment [2], in experiment [3], in experiment [5] and in experiment [7] was “inactive” each time.

As for `CCCCNS(=O)(=O)c1ccccc1`, the Potency entry in experiment [8], in experiment [2] and in experiment [7] was “inactive” in each case. Further, the values for the activation in experiment [1] and in experiment [6] were -1.82% and 0.183%, respectively. In addition, in experiment [4], the activity change % (negative = inhibition) was -5.57%.

Take `C=CCCCCCCCCC=O`: the results for the activation in experiment [1] and in experiment [6] were 4.91% and 3.83%, respectively. The Potency entry in experiment [2] and in experiment [7] was “inactive” in each case. Besides, the activity change % (negative = inhibition) in experiment [4] was 19.2%.

As to `CC(C)O.CC(C)O.CC(C)O.CC(C)O.[Ti]`, the Potency result in experiment [8], in experiment [3], in experiment [5] and in experiment [7] was “inactive” each time. In addition, the activity change % (negative = inhibition) in experiment [4] is -6.47%.

Take `O=C(O)C(c1ccc(Cl)cc1)c1ccc(Cl)cc1`: the Potency result in experiment [8] and in experiment [3] was “inactive” in each case. In addition, the activity change % (negative = inhibition) in experiment [4] is -8.17%.

Take `c1ccc2c(c1)Cc1ccccc1-2`: the Potency entry in experiment [8] and in experiment [2] was “inactive” throughout. In experiment [4], the activity change % (negative = inhibition) was -15.6%.

With `OCC(CO)(CO)COCC(CO)(CO)CO`, the Potency entry in experiment [8], in experiment [5] and in experiment [7] was “inactive” each time. Also, the activity change % (negative = inhibition) in experiment [4] is -4.48%. Besides, the activation in experiment [6] is -2.73%.

As to `O=C(OCC1CCC2OC2C1)C1CCC2OC2C1` (configuration not stated), the activation is -15% in experiment [1] and 2.61% in experiment [6]. Further, the Potency result in experiment [2], in experiment [3] and in experiment [7] was “inactive” in each case. For the same compound, the activity change % (negative = inhibition) in experiment [4] was 1.74%.

With `C[Si]1(C)O[Si](C)(C)O[Si](C)(C)O[Si](C)(C)O[Si](C)(C)O1`, the activation in experiment [1] is 5.87%; in experiment [6], 1.25%. Besides, the Potency entry in experiment [2], in experiment [5] and in experiment [7] was “inactive” each time.

As to `CC(=O)/C=C/C1C(C)=CCCC1(C)C` (configuration not stated), the Potency result in experiment [8], in experiment [3] and in experiment [5] was “inactive” throughout. In addition, in experiment [6], the activation was -1.49%.

Turning to `c1ccc(OCCOc2ccccc2)cc1`, the activation in experiment [1] was -7.01%; in experiment [6], 2.08%. For the same compound, the Potency result in experiment [2], in experiment [3] and in experiment [5] was “inactive” each time. For the same compound, the activity change % (negative = inhibition) in experiment [4] was 5.59%.

For `O=[N+]([O-])C(CO)(CO)CO`, the Potency result in experiment [3] and in experiment [7] was “inactive” in each case. The activation in experiment [6] was 7.94%.
